# ± gives the standard deviation of the averaged measurements.
# Tested on: MDAMB436
# Assay: cell proliferation (confluence) relative to DMSO control; higher = less growth inhibition
# Conditions: 5 uM; 6 d
# Description: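 Epigenetic chemical probe screen: 15 TNBC cell lines, 500 cells per well in 384-well plates, treated with 5 uM of each of 36 SGC probes for 6 d. Confluency was imaged by IncuCyte ZOOM and normalised to DMSO control wells. Four replicate wells per compound.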
row,SMILES,cell proliferation
1,CCOC(=O)CCNc1cc(N2CCc3ccccc3CC2)nc(-c2ccccn2)n1,16.1 ± 3%
2,CCCOc1ccn2c(C(C)=O)cc(-c3ccccc3S(C)(=O)=O)c2c1,81.7 ± 14%
3,O=C(/C=C/N1C[C@H]2C[C@@H]1CN2c1ccccn1)c1ccccc1O,95.4 ± 3.6%
4,COc1cc(C#N)ccc1S(=O)(=O)Nc1ccc2c(c1)cc(C)c(=O)n2C,75.5 ± 5.1%
5,O=C([C@@H](Cc1cccc(C(F)(F)F)c1)NS(=O)(=O)c1cc(F)c2c(c1)CCNC2)N1CCCC1,84.5 ± 12%
6,COc1c(C)cc(NC(=O)c2nn(Cc3ccc(F)cc3)c3c2CN(C(=O)c2ccc[nH]2)C[C@]3(C)C(N)=O)cc1C,69.4 ± 14%
7,CCCc1cc(C)[nH]c(=O)c1CNC(=O)c1cc(-c2ccc(N3CCN(C(C)C)CC3)nc2)cc2c1cnn2C(C)C,71.1 ± 4.1%
8,CCN(C(=O)CO)[C@H]1CN(/C(=N\C#N)Nc2cccc(OC(F)F)c2)N=C1c1ccc(Cl)c(Cl)c1,93.5 ± 3.8%
9,CCCc1cc(C)n(C)c(=O)c1CN(C)C(=O)c1cc(-c2ccc(N3CCN(C(C)C)CC3)nc2)cc2c1cnn2C(C)C,96.6 ± 3.2%
10,O=C(c1ccc(C(=O)N2CCC(N3CCCC3)CC2)c(Nc2ccccc2)c1)N1CCC(N2CCCC2)CC1,95.2 ± 2.8%
11,CN(C)[C@H]1CN(C2CCc3cccc(F)c32)C[C@@H]1c1ccc(N2CCN(S(C)(=O)=O)CC2)cc1 (some centres not stated),93.7 ± 2.8%
12,COc1ccccc1C(=O)Nc1cc2c(cc1N1CCCC1)n(C)c(=O)n2C,77 ± 3.6%
13,CC[C@H](C)n1cc(C)c2c(C(=O)NCc3c(C)cc(C)[nH]c3=O)cc(-c3ccc(N4CCNCC4)nc3)cc21,89.7 ± 1.7%
14,COc1cc(-c2cn(C)c(=O)c3cnccc23)c(OC)cc1CN(C)C,77.2 ± 7.8%
15,O=C(NC[C@H](O)CN1CCc2ccccc2C1)c1ccnc(NC2CCC2)c1,57.5 ± 18%
16,Clc1cc2c(NC3CCCC3)nnc(-c3ccncc3)c2cc1Cl,93.5 ± 1.4%

row,SMILES,cell proliferation
1,CCOC(=O)CCNc1cc(N2CCc3ccccc3CC2)nc(-c2cccnc2)n1,94.2 ± 5.3%
2,CCC(=O)N1CCOc2c(cc(-c3ccc(OC)c(OC)c3)cc2OC[C@H]2CCCN(C)C2)C1,72.3 ± 4.5%
3,CC(C)N(CCCNC(=O)Nc1ccc(C(C)(C)C)cc1)C[C@H]1O[C@@H](n2cc(Br)c3c(N)ncnc32)[C@H](O)[C@@H]1O,90.4 ± 6.8%
4,Cc1cc(=O)n(C)c2cc(N3C(=O)CC[C@H](NS(=O)(=O)CC(C)C)[C@H]3c3ccc(Cl)cc3)ccc12,73.3 ± 14%
5,CNCCN1CCC(OCc2ccccc2)CC1,76.5 ± 6.8%
6,Cn1cc(CCn2cnc(-c3cnn(C)c3)c2-c2ccc(C#N)cc2)cn1,83.2 ± 14%
7,COc1ccccc1S(=O)(=O)Nc1ccc2c(c1)CN(C)C(=O)N2,57 ± 5.5%
8,CCn1cc(-c2cccc(C(F)(F)F)c2)c2sc(C(=N)NC3CCS(=O)(=O)CC3)cc2c1=O,50.4 ± 30%
9,CC(C)Oc1ccc(-c2c[nH]cc2CN(C)CCN)cc1,59.9 ± 20%
10,COc1cc2c(NC3CCN(C(C)C)CC3)nc(C3CCCCC3)nc2cc1OCCCN1CCCC1,99.08 ± 0.28%
11,O=C(NCC(=O)N1CCCC1)Nc1ccc2cnccc2c1,79.4 ± 7.8%
12,COc1ccc(CCc2nc3cc(-c4c(C)noc4C)ccc3n2C[C@H](C)N2CCOCC2)cc1Cl,57.3 ± 19%
13,CCCc1cc(C)[nH]c(=O)c1CNC(=O)c1cc(-c2ccnc(N3CCN(C)CC3)c2)cc2c1cnn2C(C)C,90.2 ± 6.6%
14,Cc1nnc2c3ccccc3c(N[C@@H](C)[C@H](c3ccccc3)N(C)C)nn12 [L-moses],80.8 ± 11%
15,CC(C)Oc1ccc(-c2c[nH]cc2CN(C)CCO)cc1,84.9 ± 4.5%
16,COc1cc2c(cc1OCCCN1CCCC1)N=C(N)C21CCC1,95.3 ± 6%

# Source: the supplement of paper PMC9337992
